Assay [1] has as its system Wnt5a (protein binding on small-molecule microarray). Nature of the assay: Wnt5a binders on small-molecule microarray, primary screen, biophysical, 635/667 nm fluorescence (AID 1142).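 Further: fluorescence read at 667 nm with signal to noise per printed feature.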 To be noted: 635 nm fluorescence, higher = more signal.
The nature of assay [2]: cell viability in Huh7 cells, primary screen, cytotoxicity control for HCV replication inhibitor project, CellTiter-Glo luminescence, basal, 48 h (AID 1143).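 Further: Huh7 hepatoma cells carrying a hepatitis C replication reporter with no stimulus; test concentration not given here.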 To be noted: Huh7 HCV replicon, higher = more signal, called active from +8 up or from −8 down. (In general: ATP-based viability assays read luminescence as a measure of living cells.)
The nature of assay [3]: P. aeruginosa biofilm formation inhibitors, primary screen, PAO1 strain, BacTiter-Glo luminescence, LB-PBS (AID 1144). The following applies: 12 h, higher = more signal.
Assay [4] can be described thus: CREB reporter modulators without forskolin, primary screen, cell-based, PC12, CRE-LacZ reporter, unstimulated (AID 1145). To be noted: no forskolin, luminescence, 4.5 h, higher = more signal, called active from +8 up or from −8 down.
Assay [5] is described as follows: CREB reporter modulators under forskolin, primary screen, cell-based, PC12, CRE-LacZ reporter, forskolin-stimulated (AID 1146).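 Further: PC12 cells with 6xCRE LacZ reporter stimulated by forskolin 10 µM; beta-galactosidase reporter signal reflecting CREB driven transcription.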 The following applies: luminescence, 4.5 h, higher = more signal, called active from +8 up or from −8 down.
Assay [6] addresses Streptavidin (Streptomyces avidinii) (UniProt P22629). Nature of the assay: streptavidin binders on small-molecule microarray, primary screen, artefact control for SMM compound annotation, biophysical, 635/667 nm fluorescence (AID 1147).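 Further: signal reflects streptavidin binding to arrayed compounds as a control protein.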 The following applies: streptavidin binding, higher = more signal.
A short description of assay [7]: small-molecule binders of probe aInhba, primary screen, biochemical, small-molecule microarray, 635/667 nm fluorescence (AID 1148).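 Further: score merges 667nm spot fluorescence with signal-to-noise for antibody binding to printed compounds.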 To be noted: higher = more signal.
The target of assay [8] is Torsin-1A (Homo sapiens) (UniProt O14656). Briefly: torsin A binders from cell lysate, primary screen, small-molecule microarray, wild-type, 635/667 nm (AID 1149). The following applies: COS7 hTOR1A-WT lysate, 635 nm fluorescence, higher = more signal.
Assay [9] has the same target. Nature of the assay: small-molecule binders of mutant TOR1A in lysate, primary screen, cell lysate, small-molecule microarray, COS7 lysate, 635/667 nm fluorescence (AID 1150).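 Further: score pools 667 nm emission and signal to noise measuring lysate protein binding.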 To be noted: COS7 hTOR1A mutant lysate, 635 nm fluorescence, higher = more signal.
Assay [10] relates to Sonic hedgehog protein (Shh). Nature of the assay: small-molecule binders of Shh protein, primary screen, biochemical, small-molecule microarray, 635/667 nm fluorescence (AID 1151).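 Further: Shh protein binding to compounds spotted on small-molecule microarray slides; score combines spot fluorescence intensity with signal-to-noise across triplicate slides.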 The following applies: small-molecule microarray binding, 635 nm fluorescence; higher = more signal.
Assay [11] in a line: E. coli DRC41 culture turbidity changes, primary screen, E. coli filamentation inducer project, strain DRC41, OD650, 48 h (AID 1152).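 Further: E. coli MC1000 strain DRC41 lacking acrAB efflux pump and sulA.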 To be noted: E. coli DRC41 (acrAB sulA), higher = more signal, called active from +8 up or from −8 down.
The nature of assay [12]: small-molecule binders of probe aLefty1, primary screen, biochemical, small-molecule microarray, 635/667 nm fluorescence (AID 1153).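 Further: score merges spot fluorescence with signal-to-noise ratio from the scanned slide images.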 The following applies: higher = more signal.
A short description of assay [13]: PSAC antagonists in infected red cells, primary screen, cell-based, P. falciparum Indochina, OD700, 1 h (AID 1154). The following applies: P. falciparum Indochina infected RBC osmotic lysis, higher = more signal, called active from +8 up or from −8 down.
Assay [14] in a line: PSAC antagonists in infected red cells, primary screen, cell-based, P. falciparum Indochina, OD700, 2 h (AID 1155).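 Further: lysis reports solute entry through the parasite surface anion channel PSAC; channel blockers reduce lysis of infected cells.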 To be noted: P. falciparum Indochina infected erythrocytes, osmotic lysis OD700; higher = more signal, called active from +8 up or from −8 down.
Assay [15] is described as follows: osmotic lysis modulators in infected erythrocytes, primary screen, PSAC antagonist project, cell-based, P. falciparum Indochina, OD700, 3 h (AID 1156). The following applies: higher = more signal, called active from +8 up or from −8 down.
Assay [16] is described as follows: PSAC antagonists in infected red cells, primary screen, cell-based, P. falciparum Indochina, OD700, 18 h (AID 1157). To be noted: P. falciparum Indochina infected erythrocytes, osmotic lysis OD700, 18 h; higher = more signal, called active from +8 up or from −8 down.
Assay [17] is described as follows: modulators of S6 phosphorylation in cells, primary screen, cell-based, A549, cytoblot, luminescence, serum-stimulated (AID 1158).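 Further: serum-stimulated A549 lung adenocarcinoma cells; signal is phosphorylated S6 detected by cytoblot immunostaining with HRP secondary.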 To be noted: A549 phospho-S6 cytoblot, 5 h, higher = more signal.
Assay [18] has as its target NADPH oxidase 2 (Homo sapiens) (UniProt P04839). Nature of the assay: NOX2-dependent H2O2 signal modulators, primary screen, NOX inhibitor project, cell-based, HEK293-NOX2, PMA-stimulated, Amplex Red fluorescence (AID 1159). Further: test concentration not given here. The following applies: 45 min, higher = more signal, called active from +8 up or from −8 down.
Assay [19] addresses NADPH oxidase 4 (Homo sapiens) (UniProt Q9NPH5). Nature of the assay: NOX4-dependent H2O2 signal modulators, primary screen, NOX inhibitor project, cell-based, HEK293-NOX4, tetracycline-induced, Amplex Red fluorescence (AID 1160). To be noted: 45 min, higher = more signal, called active from +8 up or from −8 down.
Assay [20] deals with NADPH oxidase 5 (Homo sapiens) (UniProt Q96PH1). Nature of the assay: NOX5-dependent H2O2 signal modulators, primary screen, NOX inhibitor project, cell-based, HEK293-NOX5, Amplex Red fluorescence (AID 1161). To be noted: HEK293-NOX5, ionomycin, 45 min, higher = more signal.

SMILES strings stand for the structures. Activity calls are given as the source filed them. Unless noted, how the calls were made is not given here.

Streptavidin (Streptomyces avidinii), sequence (P22629 whole entry, looked up): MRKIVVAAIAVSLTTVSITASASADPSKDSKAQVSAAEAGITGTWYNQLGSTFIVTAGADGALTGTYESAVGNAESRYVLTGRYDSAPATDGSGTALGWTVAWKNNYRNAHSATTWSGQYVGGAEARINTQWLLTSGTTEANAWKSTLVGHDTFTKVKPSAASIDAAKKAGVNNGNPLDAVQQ
NADPH oxidase 2 (Homo sapiens), sequence (P04839 whole entry, looked up): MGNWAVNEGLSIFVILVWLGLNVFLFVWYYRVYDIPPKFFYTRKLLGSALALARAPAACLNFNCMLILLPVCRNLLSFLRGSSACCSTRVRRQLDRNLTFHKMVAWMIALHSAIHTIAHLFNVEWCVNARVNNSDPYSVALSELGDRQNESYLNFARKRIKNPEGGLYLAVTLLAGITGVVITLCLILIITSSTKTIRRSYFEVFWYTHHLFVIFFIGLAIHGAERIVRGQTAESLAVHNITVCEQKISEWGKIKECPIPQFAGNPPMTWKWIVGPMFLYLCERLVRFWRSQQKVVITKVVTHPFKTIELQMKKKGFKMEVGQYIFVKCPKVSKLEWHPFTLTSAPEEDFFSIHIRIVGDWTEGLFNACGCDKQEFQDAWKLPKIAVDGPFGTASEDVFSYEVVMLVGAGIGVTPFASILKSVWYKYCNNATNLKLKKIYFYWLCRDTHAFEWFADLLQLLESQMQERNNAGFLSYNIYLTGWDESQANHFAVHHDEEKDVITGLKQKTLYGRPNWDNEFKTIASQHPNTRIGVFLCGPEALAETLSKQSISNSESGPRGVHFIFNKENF
NADPH oxidase 4 (Homo sapiens), sequence (Q9NPH5 whole entry, looked up): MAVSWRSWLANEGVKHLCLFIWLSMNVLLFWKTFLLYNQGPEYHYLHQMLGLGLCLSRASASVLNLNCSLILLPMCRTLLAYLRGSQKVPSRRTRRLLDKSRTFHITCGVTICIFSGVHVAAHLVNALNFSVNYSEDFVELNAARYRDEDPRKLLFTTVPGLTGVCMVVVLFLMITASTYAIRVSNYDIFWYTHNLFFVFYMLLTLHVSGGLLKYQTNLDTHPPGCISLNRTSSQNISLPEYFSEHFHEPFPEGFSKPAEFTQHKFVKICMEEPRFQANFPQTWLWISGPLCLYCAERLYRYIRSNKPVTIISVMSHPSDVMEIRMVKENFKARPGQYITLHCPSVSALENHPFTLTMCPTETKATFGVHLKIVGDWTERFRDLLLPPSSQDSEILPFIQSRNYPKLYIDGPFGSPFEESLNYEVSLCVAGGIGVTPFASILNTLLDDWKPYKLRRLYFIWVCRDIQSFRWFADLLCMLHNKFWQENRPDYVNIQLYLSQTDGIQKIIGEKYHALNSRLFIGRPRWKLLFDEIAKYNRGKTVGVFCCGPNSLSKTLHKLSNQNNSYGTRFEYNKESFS
NADPH oxidase 5 (Homo sapiens), sequence (Q96PH1 whole entry, looked up): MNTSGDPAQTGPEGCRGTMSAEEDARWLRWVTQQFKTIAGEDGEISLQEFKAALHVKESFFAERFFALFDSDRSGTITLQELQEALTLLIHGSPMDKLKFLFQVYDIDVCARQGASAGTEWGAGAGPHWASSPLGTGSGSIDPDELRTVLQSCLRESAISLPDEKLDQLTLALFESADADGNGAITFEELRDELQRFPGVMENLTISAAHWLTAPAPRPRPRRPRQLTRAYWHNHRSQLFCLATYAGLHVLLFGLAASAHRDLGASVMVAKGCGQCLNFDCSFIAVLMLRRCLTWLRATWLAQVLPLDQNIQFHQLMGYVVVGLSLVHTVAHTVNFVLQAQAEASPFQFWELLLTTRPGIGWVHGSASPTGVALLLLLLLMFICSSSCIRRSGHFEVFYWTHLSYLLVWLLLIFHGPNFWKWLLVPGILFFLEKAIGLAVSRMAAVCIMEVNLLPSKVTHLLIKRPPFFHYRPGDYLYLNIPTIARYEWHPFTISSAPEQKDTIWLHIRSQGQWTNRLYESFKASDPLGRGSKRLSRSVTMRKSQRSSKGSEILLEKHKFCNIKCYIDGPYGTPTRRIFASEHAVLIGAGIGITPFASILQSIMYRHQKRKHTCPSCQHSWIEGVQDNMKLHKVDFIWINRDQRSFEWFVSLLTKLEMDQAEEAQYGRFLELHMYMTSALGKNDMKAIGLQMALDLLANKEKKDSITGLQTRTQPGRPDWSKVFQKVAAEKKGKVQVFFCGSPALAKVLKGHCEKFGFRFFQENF
Torsin-1A (Homo sapiens), sequence (O14656 whole entry, looked up): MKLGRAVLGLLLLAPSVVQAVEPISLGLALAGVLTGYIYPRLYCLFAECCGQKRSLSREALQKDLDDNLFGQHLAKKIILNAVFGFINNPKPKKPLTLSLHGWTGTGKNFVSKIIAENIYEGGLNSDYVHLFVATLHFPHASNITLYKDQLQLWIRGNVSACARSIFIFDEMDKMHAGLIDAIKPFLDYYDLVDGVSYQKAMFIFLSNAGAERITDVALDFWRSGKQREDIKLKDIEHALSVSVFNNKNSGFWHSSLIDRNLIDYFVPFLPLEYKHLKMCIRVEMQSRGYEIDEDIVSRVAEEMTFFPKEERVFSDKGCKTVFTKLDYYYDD

As to `CCOC(=O)C[C@H]1[C@H](OC(=O)c2ccccc2-c2ccccc2)[C@@H](NC(=O)C2CCCCC2)c2cc(OCCCO)ccc2N1C(=O)c1ccc2ccccc2n1`, the composite z-score came to 0.243 in assay [1]; 0.155 in [6]; 0.222 in [7]; 0.237 in [8]; 0.133 in [9]; 0.897 in assay [10]. The compound also displayed a composite z-score in assay [12] of -0.167. For the same compound, the z-score in assay [2] was -0.911 (inactive); in [3], 0.507 (inactive); in assay [4], 4.83 (inactive); in [5], 1.51 (inactive); in assay [11] it was -0.899 (inactive); in [13], 3.85 (inactive). For the same compound, the z-score in [14] was 0.192 (inactive); in assay [15], -0.192 (inactive); in [16] it was 0.255 (inactive); in [17] it was -0.342; in assay [18], 0.618 (inactive); in [19], 1.23 (inactive). For the same compound, in [20], the z-score worked out at 2.62.

For `COc1ccc([Si](C)(C)[C@@H]2[C@@H](CC(=O)N3CCC[C@H]3CO)O[C@]3(C(=O)N(Cc4ccc(N5CCOC5=O)cc4)c4ccccc43)[C@H]2C)cc1`, the composite z-score was -0.014 in [1]; 0.084 in assay [6]; -0.024 in assay [7]; 0.515 in assay [8]; 0.557 in [9]; 1.42 in assay [10]. The compound further had a composite z-score in assay [12] of -0.0099. The z-score in assay [2] is -3.75 (inactive); in assay [3] it was -0.0278 (inactive); in assay [4], 2.4 (inactive); in assay [5], -1.2 (inactive); in [11], 1.3 (inactive); in assay [13], 6.25 (inactive). In addition, the z-score was 0.176 (inactive) in [14]; -1.52 (inactive) in assay [15]; -0.774 (inactive) in [16]; 0.615 in [17]; 2.64 (inactive) in assay [18]; 1.57 (inactive) in assay [19]. In assay [20], this compound yielded a z-score of 3.85.

`COc1ccc([Si](C)(C)[C@@H]2[C@@H](CC(=O)N3Cc4ccccc4C[C@H]3CO)O[C@]3(C(=O)N(Cc4cccc(N5CCOC5=O)c4)c4ccccc43)[C@H]2C)cc1`: the composite z-score in [1] is 0.244; in assay [6] it was -0.281; in assay [7], -0.0581; in [8], 0.846; in [9], 0.737; in assay [10], 2.11. This compound also displayed a composite z-score in [12] of 0.647. The z-score was -4.12 (inactive) in assay [2]; 0.291 (inactive) in assay [3]; -0.491 (inactive) in [4]; -0.318 (inactive) in assay [5]; -0.207 (inactive) in [11]; 5.29 (inactive) in assay [13]. Further, the z-score in assay [14] is 1.06 (inactive); in [15], 0.599 (inactive); in [16], 0.548 (inactive); in [17] it was 0.114; in assay [18], -2.65 (inactive); in [19] it was 1.1 (inactive). The z-score in assay [20] was -1.02.

With `O=C1C[C@]2(c3ccc([N+](=O)[O-])cc3)C(=O)N(C3CC3)c3cc(CO)ccc3[C@H]2N1C1CCCCC1`, the composite z-score is -0.0069 in assay [1]; 0.358 in assay [6]; -0.159 in assay [7]; -0.145 in assay [8]; -0.192 in assay [9]; 0.147 in assay [10]. For the same compound, the composite z-score in assay [12] turned out to be 0.91. The z-score in [2] is 1.09 (inactive); in [3] it was -0.21 (inactive); in [4] it was 0.802 (inactive); in assay [5], 0.634 (inactive); in [11], -0.348 (inactive); in assay [13], -0.58 (inactive). Also, the z-score was 0.0608 (inactive) in assay [14]; -1.35 (inactive) in assay [15]; -0.0894 (inactive) in assay [16]; -0.278 in assay [17]; 0.0692 (inactive) in assay [18]; 0.987 (inactive) in assay [19]. The z-score in [20] was found to be 0.0695.

As for `CN(C)C(=O)[C@@]1(Cc2ccccc2CN=[N+]=[N-])COC(c2ccc(OCCCO)cc2)=N1`, the composite z-score is 0.0037 in assay [1]; -0.0988 in [6]; -0.0288 in assay [7]; -0.184 in assay [8]; 0.715 in [9]; -1.22 in assay [10]. In addition, the composite z-score in [12] amounted to 0.236. In addition, the z-score was -3.16 (inactive) in [2]; -0.632 (inactive) in assay [3]; -1.34 (inactive) in assay [4]; -1.65 (inactive) in [5]; 2.37 (inactive) in assay [11]; 25.9 (active) in assay [13]. For the same compound, the z-score is 11.1 (active) in [14]; 4.63 (inactive) in assay [15]; 1.67 (inactive) in assay [16]; 0.0188 in assay [17]; -4.96 (inactive) in assay [18]; -1.37 (inactive) in assay [19]. The z-score in assay [20] is -3.41.

For the compound `COC(=O)[C@@]1(Cc2ccccc2)[C@H]2c3cc(C(=O)N(C)C)n(Cc4ccc(S(C)(=O)=O)cc4)c3C[C@H]2CN1C(=O)c1ccccc1`, the composite z-score in [1] was 0.493; in assay [6], 2.48; in [7], 0.496; in assay [8] it was -0.178; in assay [9] it was 1.13; in assay [10], -0.68. In [12], this compound returned a composite z-score of 0.71. The z-score in assay [2] is -1.6 (inactive); in assay [3], -0.361 (inactive); in assay [4] it was 0.39 (inactive); in assay [5], 1.02 (inactive); in assay [11], -1.77 (inactive); in [13], 1.5 (inactive). Also, the z-score in assay [14] is 0.542 (inactive); in assay [15] it was 1.95 (inactive); in assay [16], 0.814 (inactive); in [17], 0.393; in assay [18], 1.12 (inactive); in assay [19], -2.78 (inactive). In addition, the z-score in [20] was -2.6.

Consider `C#CCN1[C@@H](Cc2ccccc2)C(=O)O[C@H](Cc2ccccc2)[C@@H]1/C=C/C1CC1`, for which the composite z-score in [1] is -0.0041; in assay [6] it was -0.497; in [7] it was -0.0763; in assay [8], 0.459; in [9], 0.84; in assay [10] it was 0.482. The composite z-score in assay [12] is -0.103. In addition, the z-score in assay [2] was -3.05 (inactive); in assay [3] it was 1.18 (inactive); in assay [4], 2.12 (inactive); in assay [5], -0.0861 (inactive); in [11] it was 0.827 (inactive); in [13], -0.396 (inactive). In addition, the z-score was 0.317 (inactive) in assay [14]; -0.199 (inactive) in assay [15]; -0.48 (inactive) in assay [16]; -0.328 in [17]; -0.279 (inactive) in assay [18]; -0.284 (inactive) in [19]. The compound also gave a z-score in [20] of -2.19.

`C=CCOC(=O)[C@H]1[C@@H]2C(=O)O[C@@H](c3ccccc3)[C@@H](c3ccccc3)N2[C@@H](c2ccc(OCCOC(=O)[C@H]3C[C@H]4C(=O)N[C@@H](CC(C)C)C(=O)N4[C@H]3c3ccc(O)cc3)cc2)[C@]12C(=O)Nc1ccccc12`: the composite z-score in assay [1] stood at 0.809; in assay [6], 0.137; in assay [7], 0.0544; in assay [8] it was 0.739; in [9], 1.18; in [10], 2.06. The composite z-score in [12] turned out to be 0.13. Further, the z-score in [2] was -0.351 (inactive); in assay [3] it was -1.22 (inactive); in assay [4], -0.26 (inactive); in [5] it was 0.146 (inactive); in assay [11], 0.324 (inactive); in assay [13], 1.64 (inactive). The z-score is 0.998 (inactive) in [14]; 3.83 (inactive) in assay [15]; 0.964 (inactive) in assay [16]; 0.758 in assay [17]; 1.2 (inactive) in assay [18]; 0.776 (inactive) in assay [19]. The z-score in assay [20] was 1.4.

The values are drawn from PubChem BioAssay.
